{"source": "PubChem BioAssay (EPA / NIEHS)", "note": "Results filed as inconclusive are left out. Calls of active or inactive are those of the source. How the source made its calls: active means hit-call score of the fitted dose curve at least 0.9, where 1 is the maximum; inconclusive means response in the unintended direction; inactive means score below 0.9."}
{"assay": "ACEA_ER_80hr: ACEA Biosciences xCELLigence Real-Time Cell Analysis on Estrogen Receptor Agonism for Proliferation (AID 2282667)", "settings": "T47D proliferation, impedance (xCELLigence), 80 h", "method_in_brief": "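Real-time impedance growth kinetics of human T-47D breast cells read 80 h after dosing, gain-of-signal fitted relative to DMSO. Compounds: 1:4 serial series, top final concentration 100 uM, n = 2.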"}
{"smiles": "NC(=O)c1cccnc1", "outcome": "inactive"}
{"smiles": "Cc1cccc(O)c1", "outcome": "inactive"}
{"smiles": "CCOC(=O)CCCCCCCCC(=O)OCC", "outcome": "inactive"}
{"smiles": "[Cl][Dy]([Cl])[Cl]", "AC50": "43 nM (active)"}
{"smiles": "CNC(=C[N+](=O)[O-])NCCSCc1ccc(CN(C)C)o1", "outcome": "inactive"}
{"smiles": "S=c1[nH][nH]c(=S)s1", "AC50": "2680 nM (active)"}
{"smiles": "CC(C)Cc1ccccc1", "outcome": "inactive"}
{"smiles": "O=S(=O)(O)C(F)(F)C(F)(F)OC(F)(F)C(F)(F)F", "outcome": "inactive"}
{"smiles": "CCCCOCCOC(=O)c1ccccc1C(=O)OCCOCCCC", "outcome": "inactive"}
{"smiles": "CCCCOCCOCCO", "outcome": "inactive"}
{"smiles": "O=C1OCc2ccccc21", "outcome": "inactive"}
{"smiles": "CCCCCCCOC(C)=O", "outcome": "inactive"}
{"smiles": "CCC(=O)OC/C=C(\\C)CCC=C(C)C", "AC50": "91.6 nM (active)"}
{"smiles": "CC(=O)Oc1c(C)c(C)c2c(c1C)CC[C@@](C)(CCC[C@H](C)CCC[C@H](C)CCCC(C)C)O2", "outcome": "inactive"}
{"smiles": "c1ccc2scnc2c1", "outcome": "inactive"}
{"smiles": "OCC(F)(OC(F)(F)C(F)(OC(F)(F)C(F)(F)C(F)(F)F)C(F)(F)F)C(F)(F)F", "note": "(configuration not stated)", "outcome": "inactive"}
{"smiles": "CCCCCCCCOS(=O)(=O)O", "outcome": "inactive"}
{"smiles": "CC(=O)C1=C(C)[C@@H]2C[C@@]3(C1)[C@H](C)CC[C@H]3C2(C)C", "outcome": "inactive"}
{"smiles": "CCCCCC#CC(=O)OC", "outcome": "inactive"}
{"smiles": "CC(C)=CCCC(C)=CC(=O)O", "outcome": "inactive"}
{"smiles": "CCCCCCCCCCCCOCCOS(=O)(=O)O", "AC50": "1980 nM (active)"}
{"smiles": "CCCCOC(=O)C(C)OC(=O)CCC", "note": "(configuration not stated)", "outcome": "inactive"}
{"smiles": "Cc1ccccc1S", "outcome": "inactive"}
{"smiles": "COc1cc(OC)c2ccc(=O)oc2c1", "outcome": "inactive"}
{"smiles": "CCOc1ccc(NC(C)=O)cc1", "outcome": "inactive"}
{"smiles": "CCCCN(CCO)CCO", "outcome": "inactive"}
{"smiles": "Nc1ccc(O)c(N)c1", "outcome": "inactive"}
{"smiles": "CCNC(=S)NCC", "outcome": "inactive"}
{"smiles": "CC1=CC(C)C(C=O)C(C)C1", "note": "(configuration not stated) (tested in a mixture with another compound)", "outcome": "inactive"}
{"smiles": "C=C(C)C(=O)OCCN(C)C", "outcome": "inactive"}
{"smiles": "CC1(C)CC(N)CC(C)(CN)C1", "note": "(configuration not stated)", "outcome": "inactive"}
{"smiles": "CCOC(=O)CC1(C)OCC(C)O1", "note": "(configuration not stated)", "outcome": "inactive"}
{"smiles": "Cc1cc(O)c(C)c(C)c1O", "outcome": "inactive"}
{"smiles": "C=C/C(C)=C/C/C=C(\\C)CCC=C(C)C", "outcome": "inactive"}
{"smiles": "C=CC(C)(CCC=C(C)C)OC(=O)CC", "note": "(configuration not stated)", "outcome": "inactive"}
{"smiles": "Cc1cc(O)c2c(c1)C(=O)c1cc(O)cc(O)c1C2=O", "AC50": "493 nM (active)"}
{"smiles": "COc1ccc(N)c(C)c1", "AC50": "43500 nM (active)"}
